Source: PubChem BioAssay (National Center for Advancing Translational Sciences (NCATS))
A selection: hits, their analogues and other compounds. The true share with any hit is near 6%.
D1 potentiator – enhances dopamine response at the human D1 receptor. HEK293 TREx D1 cells, calcium flux, dopamine EC20 potentiation. potentiation, % at 10 µM. 0.036% of 360,000 active. AID 504651; in the data active = potentiation above about 30%; note: 0% is about no effect
D3 antag – antagonists of human D3 dopamine receptor. P35462. D3R cells, DiscoveRx beta-arrestin luminescence, antagonist mode; active compounds read low. max response, negative = inhibition, %. 2.5% of 360,000 active. AID 652054; in the data active = max response below about -50%; note: % is set by controls: 0 for no effect and ±100 for the full control effect
Target sequence (P35462 whole entry, looked up): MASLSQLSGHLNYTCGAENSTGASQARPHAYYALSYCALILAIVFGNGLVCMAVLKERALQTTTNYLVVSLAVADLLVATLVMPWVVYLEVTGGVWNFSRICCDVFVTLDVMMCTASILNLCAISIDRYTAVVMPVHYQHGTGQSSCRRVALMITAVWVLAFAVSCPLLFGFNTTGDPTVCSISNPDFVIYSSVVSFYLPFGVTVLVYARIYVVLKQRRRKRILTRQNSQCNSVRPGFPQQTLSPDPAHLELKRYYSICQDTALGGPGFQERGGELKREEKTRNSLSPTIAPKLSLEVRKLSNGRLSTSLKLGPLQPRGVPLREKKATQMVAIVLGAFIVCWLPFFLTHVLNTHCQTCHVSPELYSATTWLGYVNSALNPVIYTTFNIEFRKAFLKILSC
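Cells expressing the human receptor were seeded at 1500 cells/well, incubated overnight at 37 degrees C in 5% CO2, then exposed to library compounds with dopamine controls for 90 minutes at 37 degrees C before luminescent detection.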
D1 ag – agonists of human D1 dopamine receptor | P21728 | HEK293 T-REx D1 cells, calcium flux, agonist mode | activation, % at 2 µM | 1% of 360,000 active; in the data active = activation above about 30%; note: 0% is about no effect
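Inducible HEK293 T-REx D1 cells, force-coupled to calcium signalling, were plated at 4000 cells/well with tetracycline and held overnight at 30 C. After no-wash calcium dye loading, compound-evoked calcium rise over 180 s flagged agonists.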
D1 antagonist – antagonists of human D1 dopamine receptor; P21728; HEK293 TREx D1 cells, calcium flux, dopamine EC80; active compounds read low; activity change, negative = inhibition, % at 10 µM; 3.2% of 360,000 active; AID 504652; in the data active = activity change below about -30%; note: % is set by controls: 0 for no effect and ±100 for the full control effect
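Tetracycline-induced HEK293 Trex D1 cells, force-coupled to calcium, dye-loaded; compounds added and read 180 s, then EC80 dopamine added and calcium flux tracked kinetically another 180 s.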
D3 ag – agonists of human D3 dopamine receptor. P35462. D3R DiscoveRx beta-arrestin cells, luminescence, 90 min. max activation, %. 0.58% of 410,000 active. AID 652048; in the data active = max activation above about 30%; note: 0% is about no effect
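Cells at 1500/well, incubated overnight, then treated with pinned compounds (dopamine as control) for 90 min at 37 degrees C. DiscoveRx reagent added for 30 - 60 minutes at room temperature; luminescence read.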
Active calls of the source: *; ? = inconclusive; nt = no result shown; ! = repeats disagree.

SMILES | D1 potentiator | D3 antag | D1 ag | D1 antagonist | D3 ag
Cc1c(Cl)cccc1NC(=O)C(=O)NCCc1csc(-c2ccc(C(F)(F)F)cc2)n1 | 5 | nt | 4 | 12 | 3
CCOC(=O)c1c(NS(=O)(=O)c2cccc(OC)c2)sc2c1CCC2 | 0 | -4 | 64* | -8 | -1
Oc1ccc(Cl)cc1N=Cc1sc2ccccc2c1Cl | -4 | -16 | 0 | 3 | 3
Cc1ccc(C(C)(C)C)c(OCCOCCN2CCCC2)c1 | -13 | -54* | 17 | -16 | -30
CCOC(=O)c1cnc2c(C)cc(C)cc2c1NCCN1CCOCC1 | 2 | nt | 0 | 3 | -4
COc1cc(C2CC(=O)Oc3c(C(CCN4CCCC(C)C4)c4ccc(N(C)C)cc4)c(OC)cc(OC)c32)cc(OC)c1OC (stereo not drawn) | 0 | -71* | 1 | 15 | -75
Cc1ccc(Cn2cc(S(=O)(=O)c3cccc(C)c3)c(=O)c3cc(F)c(N4CCOCC4)cc32)cc1 | -3 | nt | 0 | -3 | -4
OCC1(Cc2ccccc2)CCN(Cc2cccc(F)c2F)CC1 | -3 | -130* | 4 | -3 | -21
Cc1cc(NCc2ccccc2)nc(N2CCOCC2)n1 | -7 | 28 | 2 | -91* | -3
CCCC(=O)OCc1cnc(C)c2oc(=O)c(C(=O)Nc3ccccc3)cc12 | -1 | nt | 2 | 4 | -15
COc1ccccc1C(=O)Nc1cccc(C(=O)OCc2cc(=O)n3cc(C)sc3n2)c1 | 1 | nt | 0 | -31* | 4
Oc1ccccc1CNc1nc2ccccc2n1CCN1CCCCC1 | 4 | -74* | 3 | 4 | -13
O=C(c1ccco1)N1CCCC(N2CCN(c3ccccc3F)CC2)C1 (stereo not drawn) | 0 | ? | 1 | -9 | -12
NC(=O)NC(Cc1ccccc1)C(=O)Nc1ccc(S(N)(=O)=O)cc1 (stereo not drawn) | -1 | 0 | 0 | -76* | 6
Cc1ccc(C(=O)N(Cc2ccco2)Cc2sccc2C)cc1 | -1 | nt | 2 | 5 | 6
O=C(CC(NS(=O)(=O)c1ccc(Cl)cc1)c1ccco1)N1CCc2ccccc21 (stereo not drawn) | 2 | -69* | 1 | -3 | -3
CCCCn1c(NC(=O)c2ccccc2)c(C#N)c2nc3ccccc3nc21 | -1 | 47 | 35* | -4 | 13
CSCCC(NS(=O)(=O)c1ccccc1)C(=O)OCc1cc(=O)oc2cc(O)ccc12 (stereo not drawn) | -3 | -52* | 5 | -1 | -1
COc1ccccc1N1CCN(c2ccc(N3C(=O)CCC3=O)cc2[N+](=O)[O-])CC1 | -6 | 0 | 14 | -44* | 20
CCCCCCC(=O)N1C/C=C\C(c2ccc(OC)cc2)N(Cc2ccc(F)cc2)C(=O)[C@H]1Cc1ccccc1 (stereo partly drawn) | -2 | 0 | 13 | -35* | -11
CCc1ccccc1NC(=O)C1CCCN(S(=O)(=O)c2ccc3[nH]c(=O)ccc3c2)C1 (stereo not drawn) | 0 | nt | 0 | 1 | -3
Cc1cc(S(=O)(=O)NCCc2csc(-c3cccc(F)c3)n2)ccc1F | -1 | nt | 3 | 8 | -17
CSc1ccc(C(=O)C2CCCN(C(=O)Cc3nonc3C)C2)cc1 (stereo not drawn) | -8 | -84* | 0 | -7 | 16
COc1ccc([C@H]2CC(=O)C=C(c3cccc4c3Oc3ccccc3S4)C2)cc1OC | 1 | 145 | 2 | nt | 75*
O=C(c1cc(COc2ccc(F)cc2Cl)on1)N1CCN(C2CCCCC2)C(=O)C1 | -2 | 8 | 24 | -20 | -8
Clc1cccc(N2CCN(CCCN3CCN(c4ccccc4)CC3)CC2)c1 | nt | -79* | nt | nt | -4
OC(c1ccccc1)c1nc(-c2ccc(Cl)cc2)cs1 (stereo not drawn) | nt | 4 | nt | nt | 0
COc1cc(CNCCc2ccccc2F)ccc1OCc1ccc(Cl)nc1 | -2 | ? | 24 | -4 | -4
